Screening data (PubChem)
Compounds with a hit are over-represented: about 0.5% of the library has one in this group of screens.
AddAB inh: less growth of phage-infected E. coli with AddAB | AID 435030 | E. coli expressing H. pylori AddAB, absorbance growth | inhibition, % at 11.9 µM | actives 0.29% (n = 330,000); in the data active means inhibition above about 12%;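 further: 0% = vehicle wells of infected cells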
Tat export inh: E. coli Tat transport inhibition; actives 0.036% (n = 340,000); inhibition, % at 10 µM; AID 488895; E. coli MC4100 TorA-mCherry Tat export, fluorescence;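 active means mean replicate inhibition at least 50% and at least half of replicates individually reaching 50%; inconclusive means only one of the two criteria met; inactive means neither criterion met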;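 further: exported cargo escapes ClpAP degradation while cytoplasmic cargo is degraded and loses fluorescence; 0% = median of neutral control wells and 100% = median of NaSCN control wells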
E coli growth-1: reduces bacterial viability in AddAB counter-screen | actives 0.27% (n = 330,000) | E. coli V3065 growth, OD600 absorbance, 18 h | inhibition, % at 11.9 µM;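 active means inhibition above the campaign's mean inhibition across all tested compounds plus 3 SD, cut at about 9.9% in these data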;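 further: uninfected addAB+ strain grown without phage in ampicillin broth; 0% = DMSO wells and 100% = ciprofloxacin 0.95 µg/ml wells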
phage Ecoli inh: E. coli growth loss with phage present | growth absorbance | inhibition, % at 11.9 µM | actives 0.26% (n = 360,000) | AID 651602; in the data active means inhibition above about 11%
E coli growth-2: blocks Escherichia coli growth; actives 0.21% (n = 330,000); OD600 absorbance (no concentration beside the values); OD600, 23 h; active compounds read low;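 active means OD600 absorbance below the run mean of sample wells minus 3.6 SD, in any replicate, cut at about 0.56 in these data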
* hit, by the source's call; ? = inconclusive; . = no result shown; ! = not active in a repeat.

SMILES	AddAB inh	Tat export inh	E coli growth-1	phage Ecoli inh	E coli growth-2
Cc1c(Cl)c(C(F)F)nn1CC(=O)NC1C(=O)N2C(C(=O)O)=C(CSc3nnnn3C)CSC12 (stereo not drawn)	.	-3	.	6	0.65
COc1cc2nc(Nc3ccc(C)c(Cl)c3)nc(N)c2cc1OC	1	-15	1	3	0.59
O=C(N/N=C/c1c(O)n(-c2ccccc2Cl)c(=O)c2ccccc12)c1cccnc1	.	7	.	5	0.64
COc1ccc(OC)c(NC(=O)Nc2cccc3ccccc23)c1	10	-4	16*	2	0.7
O=C(Nc1ccc([N+](=O)[O-])cc1Cl)c1cc(Cl)ccc1O	-3	-22	0	3	0.45*
C=Cc1ncc(OC)c2c1[nH]c1ccccc12	3	0	2	.	0.49*
CCN(CC)c1ccc(C(=C2C=CC(=[N+](CC)CC)C=C2)c2ccc(N(CC)CC)cc2)cc1	.	51*	.	-1	0.89
O=C(NCc1ccc(Cl)cc1)C1CCN(S(=O)(=O)c2cccc3nonc23)CC1	4	-1	0	0	0.53*
Clc1ccc(OCCCNCc2ccccc2)c2ccccc12	1	-9	1	4	0.4*
COCCN=c1scc(-c2cccs2)n1N=C(C)c1ccco1	.	.	.	.	0.68
O=C(NCc1nc2ccccc2[nH]1)c1cccc(S(=O)(=O)N2CCCC2)c1	10	-10	10*	8	0.66
COc1ccc(-n2nc(C(=O)NCC(=O)Nc3cccc(NC(C)=O)c3)c3ccccc3c2=O)cc1	1	-16	-2	-5	0.57*
COc1cccc(-c2nnc(NC(=O)c3ccc(Cl)s3)o2)c1	9	-16	0	-1	0.47*
O=C(Oc1ccc(Cl)c2cccnc12)c1cccc([N+](=O)[O-])c1	3	5	-2	0	0.51*
CCCCCN=C(N)NN=Cc1c[nH]c2ccc(OC)cc12	.	.	.	.	0.059*
Cc1noc(NS(=O)(=O)c2ccc(NC(=O)C(C)(C)C)cc2)c1C	1	-5	1	5	0.68
Cc1cc(Cl)ccc1NC(=S)NCCC(c1ccccc1)c1ccccc1	11	10	13*	3	0.73
CN(C)C1C(=O)C(C(N)=O)=C(O)[C@@]2(O)C(=O)C3=C(O)c4c(O)ccc(Cl)c4C(O)C3CC12 (stereo partly drawn)	.	.	.	.	0.063*
O=C(NC1CC1)C1=CC(c2c[nH]c3ccccc23)CC(OCCCCO)O1 (stereo not drawn)	.	.	.	.	0.71
O=C(C=Cc1ccccc1)c1cc(Br)ccc1O	.	1	.	2	0.64
CCOC(=O)N1CCC(N2C(=O)c3ccccc3C2Nc2cc(C(=O)OC)cc(C(=O)OC)c2)CC1 (stereo not drawn)	3	4	1	100*	0.77
CCCCNC(=O)NCC(=O)Nc1ccc(F)c(F)c1	-2	11	-2	1	0.69
COCCNC(=O)[C@@]1(Cc2ccccc2)C=CC(C)N1C(C)=O (stereo partly drawn)	.	.	.	.	0.69
Cc1ccc(NC(=O)c2nc[nH]c2C(=O)NC(C)C(=O)OC(C)(C)C)cc1 (stereo not drawn)	.	.	.	.	0.66
O=C(NC1CC1)C1=CC(c2csc3ccccc23)CC(OCCCCO)O1 (stereo not drawn)	.	.	.	.	0.66
SMILES	AddAB inh	Tat export inh	E coli growth-1	phage Ecoli inh	E coli growth-2
CCN(CC)c1ccc(N=Cc2ccc([N+](=O)[O-])o2)cc1	12	-1	5	5	0.15*
Oc1ccc(CN2CCCCC2)c2cccnc12	7	1	4	3	0.68
N#Cc1cccc(NC(=O)Nc2cccs2)c1	6	2	5	5	0.54*
c1ccc(CCNc2ccnc3cc4ccccc4cc23)cc1	.	2	.	3	0.5*
O=[N+]([O-])c1ccc(Sc2cccc[n+]2[O-])c2nonc12	.	139*	.	60*	0.086*
CCN1CCN(C(=O)NC(C(=O)NC2C(=O)N3C(C(=O)O)=C(CSc4nnnn4C)CSC23)c2ccc(O)cc2)C(=O)C1=O (stereo not drawn)	.	.	.	.	0.061*
NC(=NCCCCCCN=C(N)N=C(N)Nc1ccc(Cl)cc1)N=C(N)Nc1ccc(Cl)cc1	.	.	.	.	0.062*
Cc1nnsc1C(=O)NNc1c(Cl)cccc1Cl	5	6	2	3	0.48*
COc1ccc(N2C(=O)C(=Cc3ccc([N+](=O)[O-])cc3)N=C2C)c(OC)c1	.	.	.	.	0.69
COC(=O)[C@@]1(Cc2ccc(OC)cc2)C2c3cc(C(=O)N4CCCC4)n(Cc4c(CO)[nH]cc(C)c4=O)c3CC2CN1C(=O)c1ccccc1 (stereo partly drawn)	.	.	.	.	0.65
CC=C(C)C(=O)OC(c1cc2ccc(=O)oc2cc1OC)C(O)C(C)(C)O (stereo not drawn)	.	.	.	.	0.7
CS(=O)(=O)c1ccc(C(O)C(CF)NC(=O)C(Cl)Cl)cc1 (stereo not drawn)	.	.	.	.	0.06*
NC(COc1ncn(-c2ccccc2)n1)=NS(=O)(=O)c1ccc(Cl)cc1Cl	.	.	.	.	0.68
O=C(NC1=NCCS1)c1ccc(N2CCCC2=O)cc1	1	-9	0	5	0.53*
O=c1c2cc(Br)ccc2nc(-c2ccc(Cl)cc2)n1O	-3	-5	-5	-6	0.57
COc1ccccc1OCC(=O)NN=CC=Cc1ccc([N+](=O)[O-])o1	.	.	.	.	0.36*
N#CC1=C(N)OC2=C(C(=O)CC(c3ccccc3)C2)C1c1ccoc1 (stereo not drawn)	2	4	0	3	0.7
Cc1nn(CC(=O)NC2C(=O)N3C(C(=O)O)=C(CSc4nnnn4C)CSC23)cc1Br (stereo not drawn)	0	-11	1	5	0.46*
Cc1cccc(C(=O)CC(=O)c2cc(Cl)ccc2O)c1	-5	3	-3	.	0.47*
CC(=NNC(=S)Nc1ccc(C)cc1)c1ccccn1	.	8	.	13*	.
O=C(CSc1nnc(-c2ccccc2)n1-c1ccc(Cl)cc1)N/N=C/c1ccco1	-7	4	11*	4	.
NC(N)=N/N=C/c1c(Cl)cccc1Cl	6	3	12*!	7	.
CCC1=C(OC(=O)N(CC)CC)N2C(=O)OC(=NCCc3c[nH]c4ccccc34)[C@]2(C)C2C1=CCC1C(=O)NC(=O)C12 (stereo partly drawn)	.	.	.	.	0.7
COC(=O)C=Cc1ccc2c(c1)S(=O)(=O)N(c1cccc(OC)c1)C2CC(=O)OC (stereo not drawn)	.	.	.	.	0.72
COc1ccc(S(=O)(=O)NN=Cc2ccc([N+](=O)[O-])o2)c(OC)c1	.	.	.	.	0.51*
SMILES	AddAB inh	Tat export inh	E coli growth-1	phage Ecoli inh	E coli growth-2
CCCOc1ccc(/C=N/NC(=S)Nc2ccccc2[N+](=O)[O-])c(O)c1	10	.	11*	7	.
O=C(c1cnn(-c2ccccc2)c1)c1cc(Br)ccc1O	4	-5	0	3	0.71
Cc1nc(NN=Cc2ccccn2)sc1C	.	.	.	.	0.65
O=C(C1=C[C@H](c2ccccc2)C[C@H](OCc2ccc(CO)cc2)O1)N1CCOCC1	1	-2	1	1	0.65*
CC1CN(C(C)CO)C(=O)c2cccc(NC(=O)C3CC3)c2OC1CN(C)Cc1ccc(-c2ccccc2)cc1 (stereo not drawn)	.	.	.	.	0.68
COc1cccc(C(=O)NC2C(=O)N3C(C(=O)O)=C(COC(C)=O)CSC23)c1 (stereo not drawn)	1	0	0	1	.
O=[N+]([O-])c1ccc(C=NNS(=O)(=O)c2ccc(F)cc2)o1	.	.	.	.	0.44*
CC(C)OCC(O)CCc1n[nH]c(=S)n1-c1ccccc1 (stereo not drawn)	1	-6	0	2	0.65
COc1cccc(/C=N/Nc2nccnc2Cl)c1O	.	2	.	1	.
O=C(NNC(=O)c1ccco1)c1ccccc1	3	3	1	4	0.72
O=C(CN1C(=O)S/C(=C\c2ccc(O)cc2)C1=O)c1ccccc1	1	-12	0	3	.
